# From PubChem BioAssay (NCATS)
# A number with no mark means an inactive call. Records with an inconclusive call do not appear. Where a call stands in place of a potency, no number is given. Active and inactive are the calls of the source. The call rests on the fitted dose curve; in most records, active means well fitted inhibition curve with a large enough effect; inconclusive means small, poorly fitted or top-dose-only effect; inactive means flat fitted curve, though single readings scatter.
# Columns and labels:
# [1] = target: Glutathione peroxidase 1 (Homo sapiens) (UniProt P07203); assay: Primary qHTS Assay for Inhibitors of Recombinant Selenoprotein Glutathione Peroxidase 1 (GPX1) (AID 1845191); further: nearly all actives have a fitted effect of over 65% in size
# Procedure, shortened: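 10 nM GPX1 + cpd, 30 min RT; start w/ 1 mM GSH, 0.5 mM cumene hydroperoxide, 0.5 mM NADPH, 100 nM GR, 0.01% BSA; buffer 50 mM Tris-HCl pH 7.5, 2 mM EDTA, 150 mM NaCl; Fl 340/450, 0 & 15 min.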
# [2] = target: Phospholipid hydroperoxide glutathione peroxidase GPX4 (Homo sapiens) (UniProt P36969); assay: Primary qHTS Assay for Inhibitors of Recombinant Selenoprotein Glutathione Peroxidase 4 (GPX4) (AID 1845192); further: series mostly up to about 50 µM; nearly all actives have a fitted effect of over 65% in size
# Procedure, shortened: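 NADPH consumption, followed by fluorescence at 340/450 nm between 0 and 15 min, reports GPX4 activity via coupled glutathione reductase (100 nM). Enzyme 200 nM was pre-exposed to compound 30 min; 0.5 mM cumene hydroperoxide and 1 mM GSH served as substrates.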
# [3] = target: Luciferin 4-monooxygenase (Photinus pyralis) (UniProt P08659); assay: Primary firefly luciferase (FLuc) qHTS assay for identification of artifact compounds. (AID 1845220); further: nearly all actives have a fitted effect of over 60% in size; further: potency means the concentration at half of the fitted maximal effect; on activity change, negative = inhibition: series mostly up to about 54 µM
# Procedure, shortened: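 Compounds sat 15 min at room temperature with 10 uM luciferin and 10 uM ATP (pH 7.6 Tris acetate). Firefly luciferase (10 nM final) was then added, and luminescence was read 5 min later. Data normalized to no-enzyme and DMSO controls were Hill-fitted.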
# [4] = system: Nanoluciferase (engineered Oplophorus gracilirostris luciferase); assay: Primary Nanoluciferase (NLuc) qHTS assay for identification of artifact compounds. (AID 1845222); further: series mostly up to about 54 µM
# Procedure, shortened: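 Luminescence from secreted NLuc (filtered, 1:55-diluted S16 cell medium) read 5 min after Nano-Glo substrate; compounds preincubated 15 min, RT. Hill fits of inhibition normalized to DMSO and no-enzyme.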
# Glutathione peroxidase 1 (Homo sapiens), sequence (P07203 whole entry, looked up): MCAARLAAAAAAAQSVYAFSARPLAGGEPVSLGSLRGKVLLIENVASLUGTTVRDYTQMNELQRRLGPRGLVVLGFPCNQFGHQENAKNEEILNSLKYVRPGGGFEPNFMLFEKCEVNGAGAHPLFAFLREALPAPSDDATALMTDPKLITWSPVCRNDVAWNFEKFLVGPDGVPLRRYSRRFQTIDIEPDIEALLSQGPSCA
# Phospholipid hydroperoxide glutathione peroxidase GPX4 (Homo sapiens), sequence (P36969 whole entry, looked up): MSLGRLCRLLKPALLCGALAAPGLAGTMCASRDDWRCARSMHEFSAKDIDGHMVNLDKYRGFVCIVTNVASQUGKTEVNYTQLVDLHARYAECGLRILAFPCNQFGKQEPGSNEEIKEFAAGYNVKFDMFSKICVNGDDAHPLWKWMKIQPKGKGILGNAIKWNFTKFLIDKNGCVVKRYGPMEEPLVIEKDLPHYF
SMILES,Potency [1],Potency [2],Potency [3],Potency [4],outcome [3],"activity, negative = inhibition [4]","activity change, negative = inhibition [3]"
CC(=O)c1c(C)cccc1O[C@@H]1O[C@H](CO)[C@@H](O)[C@H](O)[C@H]1O,inactive,inactive,inactive,inactive,–,–,–
O=C(CC1CC(c2ccc(F)cc2F)=NO1)N1CCOCC1 (stereo not given),inactive,inactive,2.13 µM (active),inactive,–,–,–
Cc1[nH]c2ccccc2c1CC(=O)N[C@@H](Cc1ccccc1)C(=O)N(C)c1ccccc1,inactive,inactive,inactive,inactive,–,–,–
Oc1ccc(CC2NCCc3cc(O)c(O)cc32)cc1 (stereo not given),inactive,inactive,inactive,inactive,–,–,–
C[C@H]1CC[C@H]2[C@@H](C=C[C@@](C)(O)[C@]2(C)C(=O)CCO)C1,inactive,inactive,inactive,inactive,–,–,–
C=C1CC23CC1CCC2C12OC(=O)C(C)(C(O)C(O)C1O)C2C3C(=O)O (stereo not given),inactive,inactive,inactive,inactive,–,–,–
COc1ccc(/C=C/C(=O)O[C@@H]2[C@@H](O)[C@@H](O)[C@H](O[C@H]3[C@@H]4C=CO[C@@H](O[C@@H]5O[C@H](CO)[C@@H](O)[C@H](O)[C@H]5O)[C@@H]4[C@@]4(CO)O[C@@H]34)O[C@H]2C)cc1,inactive,inactive,inactive,inactive,–,–,–
CC(NC(=O)CC(=O)O)C(=O)Nc1ccccc1C(N)=O (stereo not given),inactive,inactive,inactive,inactive,–,–,–
O=C(Nc1cc(-c2ccccc2)nn1-c1ccccc1)c1ccc([N+](=O)[O-])cc1,inactive,inactive,inactive,inactive,–,–,–
C[C@@H]1O[C@@H](O[C@H]2[C@H](OC(=O)[C@]34CCC(C)(C)C[C@H]3C3=CCC5[C@@]6(C)C[C@@H](O)[C@@H](O)[C@@](C)(CO)C6[C@H](O)C[C@@]5(C)[C@]3(C)CC4)OC[C@H](O)[C@@H]2O)[C@H](O)[C@H](O)[C@H]1O[C@@H]1OC[C@@H](O)[C@H](O[C@H]2O[C@H](C)[C@@H](O)[C@H](O)[C@@H]2O)[C@H]1O (stereo not given in full),inactive,inactive,–,–,inactive [at 11.6 µM],4.47% [at 11.6 µM],–
O=C(O)/C=C/c1ccc2occc2c1O[C@@H]1O[C@H](CO)[C@@H](O)[C@H](O)[C@H]1O,inactive,inactive,inactive,inactive,–,–,–
OC[C@@]1(O)CO[C@@H](OC[C@H]2O[C@@H](Oc3ccccc3)[C@H](O)[C@@H](O)[C@@H]2O)[C@@H]1O,inactive,inactive,inactive,inactive,–,–,–
O=C(O)c1ccnc(-c2cc(C(=O)NCCc3ccccc3)ccn2)c1,inactive,inactive,inactive,inactive,–,–,–
O=C(O)C[C@H]1CCC(=O)[C@@H]1C/C=C\CCO,inactive,inactive,inactive,inactive,–,–,–
CC(=O)/C=C/C1(O)C(C)=CC(=O)CC1(C)C (stereo not given),inactive,inactive,inactive,inactive,–,–,–
CC1CCCCCCCc2cc(O)cc(O)c2C(=O)O1 (stereo not given),inactive,inactive,inactive,inactive,–,–,–
CC1=CC2=C(C)C(=O)[C@](C)(O)[C@H](O)C2=CO1,inactive,inactive,inactive,inactive,–,–,–
C/C(=C\C(=O)C[C@@]12C(=O)O[C@]3(C)CC[C@H]1C[C@H]23)C(N)=O,inactive,inactive,inactive,inactive,–,–,–
C/C=C/C=C/C(O)=C1/C(=O)[C@]2(C)C3/C(=C(O)/C=C/C=C/C)C(=O)C4(C)C1[C@]1(C)O[C@@]4(O)[C@@]3(C)O[C@@]12O,inactive,inactive,inactive,inactive,–,–,–
COc1c(O)cc2c(c1O)C(=O)O[C@H](C)[C@H]2O,inactive,inactive,inactive,inactive,–,–,–
C=C(C)C(O)COc1ccc(CC(=O)O)cc1 (stereo not given),inactive,inactive,inactive,inactive,–,–,–
C=C(C(=O)O)[C@@H]1CC[C@@]2(C)CCC[C@@](C)(O)[C@@H]2C1,inactive,inactive,inactive,inactive,–,–,–
C=C[C@H]1[C@H](O[C@@H]2O[C@H](CO)[C@@H](O)[C@H](O)[C@H]2O)OC=C2C(=O)N3Cc4c([nH]c5ccccc5c4=O)[C@@H]3C[C@H]21,inactive,inactive,inactive,inactive,–,–,–
CC1(CO)CC(O)C2(C)CCC3(C)C(=CCC4C5(C=O)CCC(OC6OC(C(=O)O)C(O)C(O)C6OC6OC(C(=O)O)C(O)C(O)C6O)C(C)(C)C5CCC43C)C2C1 (stereo not given),inactive,inactive,–,–,–,-13.8% [at 11.6 µM],-10.9% [at 11.6 µM]
C=CC(C)(CC/C=C(\C)C(=O)OC)OC1OC(COC(=O)CC(C)(O)CC(=O)O)C(O)C(O)C1O (stereo not given),inactive,inactive,inactive,inactive,–,–,–
